The structures appear in SMILES notation. Results filed as inconclusive are left out. Unmarked numbers belong to inactive results. Calls of active or inactive are those of the source. Calls follow the shape of the dose curve; as a rule, active = well fitted cell-killing curve with a large enough effect; inconclusive = small, poorly fitted or top-dose-only effect, or effect the other way; inactive = no such curve, though single readings can be large or run the other way.

The nature of assay [1]: Quantitative High-Throughput drug screen in 47 multiple myeloma cell lines against the NCATS MIPE library collection: U266_ATCC cell viability assay (AID 1919864). Also: nearly all actives have a fitted effect of over 35% in size. In a few lines: (§1)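 500 cells/well; MIPE 4.0 drugs pin-transferred; 48 h, 37C, 5% CO2. CellTiter-Glo, 5 min RT, luminescence. Controls: DMSO 100%, media 0%.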
Assay [2] is described as follows: Quantitative High-Throughput drug screen in 47 multiple myeloma cell lines against the NCATS MIPE library collection: VP6_DJ cell viability assay (AID 1919867). Also: nearly all actives have a fitted effect of over 40% in size. In a few lines: as §1
Assay [3] is described as follows: Quantitative High-Throughput drug screen in 47 multiple myeloma cell lines against the NCATS MIPE library collection: PCM6_Riken cell viability assay (AID 1919870). Also: nearly all actives have a fitted effect of over 30% in size. The method, boiled down:
as §1

Assay [4] in a line: Quantitative High-Throughput drug screen in 47 multiple myeloma cell lines against the NCATS MIPE library collection: RPMI8226_ATCC cell viability assay (AID 1919871). Also: nearly all actives have a fitted effect of over 30% in size. The method, boiled down: as §1
The nature of assay [5]: Quantitative High-Throughput drug screen in 47 multiple myeloma cell lines against the NCATS MIPE library collection: OPM2_DSMZ cell viability assay (AID 1919872). Also: nearly all actives have a fitted effect of over 30% in size. In a few lines: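 Myeloma cell lines, 500 cells per well, exposed to MIPE 4.0 library compounds for 48 h at 37C, 5% CO2. Viability from ATP by CellTiter-Glo luminescence; normalised to DMSO (100%) and media-only (0%) wells.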

Assay [6] is described as follows: Quantitative High-Throughput drug screen in 47 multiple myeloma cell lines against the NCATS MIPE library collection: KMS11_JCRBsus cell viability assay (AID 1919873). Also: nearly all actives have a fitted effect of over 50% in size. The method, boiled down: as §1
The nature of assay [7]: Quantitative High-Throughput drug screen in 47 multiple myeloma cell lines against the NCATS MIPE library collection: XG6_PLB cell viability assay (AID 1919865). Also: nearly all actives have a fitted effect of over 40% in size. In a few lines: as §1
A short description of assay [8]: Quantitative High-Throughput drug screen in 47 multiple myeloma cell lines against the NCATS MIPE library collection: XG1_PLB cell viability assay (AID 1919866). Also: nearly all actives have a fitted effect of over 35% in size. In a few lines: as §1
The nature of assay [9]: Quantitative High-Throughput drug screen in 47 multiple myeloma cell lines against the NCATS MIPE library collection: UTMC2_PLB cell viability assay (AID 1919868). Also: nearly all actives have a fitted effect of over 55% in size. The following applies: CellTiter-Glo ATP luminescence, 48 h; viability (% of DMSO control): at 45.8 µM (top of the series). The method, boiled down: as §1
A general note: Cellular ATP, detected with luciferase, serves as a proxy for viable cell number.

The nature of assay [10]: Quantitative High-Throughput drug screen in 47 multiple myeloma cell lines against the NCATS MIPE library collection: PE2_PLB cell viability assay (AID 1919869). Also: nearly all actives have a fitted effect of over 35% in size. The method, boiled down: as §1
Potency is read from the fitted curve at half-maximal effect.

In the case of `Cc1coc2c1C(=O)C(=O)c1c-2ccc2c(C)cccc12`, the Potency was 20900 nM (active) in assay [1], 11800 nM (active) in assay [2] and 3720 nM (active) in assay [3].
`CC(C)OC(=O)[C@H](C)N[P@](=O)(OC[C@H]1O[C@@H](n2ccc(=O)[nH]c2=O)[C@](C)(F)[C@H]1O)Oc1ccccc1`: the Potency result in assay [1], in assay [3], in [4], in assay [5] and in assay [6] was “inactive” in each case.
As to `COc1ccc(C[C@@H](C)[C@@H](C)Cc2ccc(OC)c(OC)c2)cc1OC`, the Potency in [7] is 264 nM (active); in [8], 187 nM (active); in assay [2] it was 833 nM (active); in [9] it was 209 nM (active); in [10], 332 nM (active); in assay [3] it was 332 nM (active). For the same compound, the Potency in assay [4] was 1180 nM (active); in assay [5], 469 nM (active); in [6] it was 132 nM (active).
For `CNC(=O)Nc1ccc(-c2nc(N3CC4CCC(C3)O4)c3cnn(C4CCC5(CC4)OCCO5)c3n2)cc1`, the Potency was 14.8 nM (active) in assay [1], 66.2 nM (active) in assay [3] and 20.9 nM (active) in [5].
On to `CC[C@H]1OC(=O)[C@H](C)[C@@H](O[C@H]2C[C@@](C)(OC)[C@@H](O)[C@H](C)O2)[C@H](C)[C@@H](O[C@@H]2O[C@H](C)C[C@H](N(C)C)[C@@H]2O)[C@](C)(OC)C[C@@H](C)C(=O)[C@H](C)[C@@H](O)[C@]1(C)O`, for which the Potency result in assay [7], in assay [8], in assay [2], in assay [9], in [10] and in assay [3] was “inactive” each time. Moreover, in [4], the Potency result is “inactive”.
On to `C#Cc1cccc(Nc2ncnc3cc(OCCOC)c(OCCO)cc23)c1`, for which the Potency is 16600 nM (active) in [1], 1050 nM (active) in assay [10] and 8330 nM (active) in assay [6].
With `CC(=O)OCC(=O)[C@@]1(O)CC[C@H]2[C@@H]3CCC4=CC(=O)CC[C@]4(C)[C@@H]3C(=O)C[C@@]21C`, the Potency result in assay [1], in assay [8], in assay [10], in [3], in [4] and in assay [5] was “inactive” in each case.
`Cc1ccc2nc(NCCN)c3ncc(C)n3c2c1`: the Potency in assay [7] was 1870 nM (active); in assay [8] it was 2350 nM (active); in [2], 5260 nM (active); in assay [9], 4690 nM (active); in assay [10] it was 9350 nM (active); in assay [3], 2640 nM (active). Further, the Potency in [4] is 6620 nM (active); in [5], 11800 nM (active); in [6], 3720 nM (active).
For the compound `CC(=O)OC[C@@H]1O[C@@H](n2ccc(=O)[nH]c2=O)[C@H](OC(C)=O)[C@H]1OC(C)=O`, the Potency entry in assay [1], in assay [8], in assay [9], in [10], in assay [3] and in assay [4] was “inactive” each time. Moreover, the Potency entry in [5] and in [6] was “inactive” throughout.
In the case of `N#Cc1ccc(COC[C@H]2O[C@@H](n3c(NCc4ccc(Cl)c(Cl)c4)nc4c(N)ncnc43)[C@@H](O)[C@@H]2O)cc1`, the Potency in [1] was 20900 nM (active); in [8] it was 2640 nM (active); in [9], 1320 nM (active); in [3] it was 5260 nM (active); in assay [4], 5260 nM (active); in assay [6], 5260 nM (active).
Consider `CCc1cc(C(C)=NOCc2ccc(C3CCCCC3)c(C(F)(F)F)c2)ccc1CN1CC(C(=O)O)C1`, for which the Potency result in assay [1] and in assay [6] was “inactive” each time. Besides, the Potency in assay [2] and in assay [3] was 11800 nM (active) each time.
Take `Oc1ccc(-c2ccc(-c3cc(Nc4cccc(CNC5CC5)c4)n[nH]3)cc2)c(O)c1`: the Potency is 418 nM (active) in assay [7]; 526 nM (active) in [8]; 743 nM (active) in [2]; 1320 nM (active) in assay [9]; 1320 nM (active) in [10]; 590 nM (active) in [3]. Further, the values for the Potency in [4], in assay [5] and in [6] were 9350 nM (active), 4690 nM (active) and 1320 nM (active), respectively.
As for `C[C@H](CCC(=O)O)[C@H]1CCC2C3C[C@H](O)[C@@H]4C[C@H](O)CC[C@]4(C)C3CC[C@@]21C` (stereo partly specified), the Potency result in [1], in assay [9], in assay [10], in [3] and in [4] was “inactive” throughout. The Potency in assay [8] was 18700 nM (active).
As to `N#Cc1c(NC(=O)c2cccc3ccccc23)sc2c1CCCC2`, the Potency in [7] is 148 nM (active); in [8] it was 83.3 nM (active); in [2], 296 nM (active); in assay [9], 418 nM (active); in [10], 526 nM (active); in assay [3], 296 nM (active). In addition, the results for the Potency in [4], in assay [5] and in assay [6] were 2640 nM (active), 743 nM (active) and 148 nM (active), respectively.
As for `CC(=O)O[C@H]1C[C@@H]2CC[C@H]3[C@H]4C[C@H]([N+]5(C)CCCCC5)[C@@H](OC(C)=O)[C@@]4(C)CC[C@@H]3[C@@]2(C)C[C@H]1[N+]1(C)CCCCC1`, the Potency in assay [1] was 23500 nM (active). For the same compound, the Potency result in assay [8], in assay [3], in [4], in assay [5] and in assay [6] was “inactive” in each case.
With `C[C@](Cc1c[nH]c2ccccc12)(NC(=O)OC1C2CC3CC(C2)CC1C3)C(=O)NC[C@H](NC(=O)CCC(=O)O)c1ccccc1` (stereo partly specified), the Potency entry in [1], in assay [10], in assay [4], in assay [5] and in [6] was “inactive” each time.
On to `COc1cc(O)c2c(c1)C1OC1C[C@H](O)[C@H](O)C(=O)C=CC[C@H](C)OC2=O` (stereo partly specified), for which the Potency in assay [7] was 4690 nM (active); in assay [8] it was 2640 nM (active); in assay [2], 1660 nM (active); in assay [9], 10500 nM (active); in [10], 2350 nM (active); in assay [3] it was 2350 nM (active). Further, the Potency in assay [4] was 3720 nM (active); in assay [5], 2640 nM (active); in assay [6] it was 2350 nM (active).
Regarding `O=C(O)CCCCCC(=O)NN=C1CCCC1`, the Potency entry in assay [1], in [8], in [2], in [10], in [3] and in assay [4] was “inactive” throughout. In addition, the Potency entry in [5] and in [6] was “inactive” each time.
For the compound `CC(C)c1cc(C(C)C)c(CC(=O)NS(=O)(=O)Oc2c(C(C)C)cccc2C(C)C)c(C(C)C)c1`, the Potency result in assay [1] is “inactive”. Moreover, the results for the Potency in assay [10], in [5] and in assay [6] were 5900 nM (active), 23500 nM (active) and 2350 nM (active), respectively.
Turning to `c1cc(N[C@@H]2CCNC2)nc(-c2cnc3ccc(-c4cn[nH]c4)cn23)c1`, the Potency in [7] was 2640 nM (active); in [8], 5260 nM (active); in assay [2] it was 14800 nM (active); in assay [9], 4690 nM (active); in assay [10], 2350 nM (active); in assay [3], 5900 nM (active). Moreover, the Potency entry in [4] was “inactive”.

Values taken from PubChem BioAssay (NCATS).
